# Test results from PMC5540273 (PLoS ONE, 2017).
# “And” between values parts separate entries of the source, which are not always exact repeats. Identical values can stand only once. Like-named read-outs stand apart in the source and are kept apart here.
# Columns and labels:
# KIT-autoinhibited = conditions: concentration: 1 μM, replicates: in singlicate, n = 1
# KIT = conditions: concentration: 1 μM, replicates: in singlicate, n = 1
# LATS1 = conditions: concentration: 1 μM, replicates: in singlicate, n = 1
# LATS2 = conditions: concentration: 1 μM, replicates: in singlicate, n = 1
# LCK = conditions: concentration: 1 μM, replicates: in singlicate, n = 1
# LIMK2 = conditions: concentration: 1 μM, replicates: in singlicate, n = 1
# LKB1 = test system: T1, LKB1; conditions: concentration: 1 μM, replicates: in singlicate, n = 1
# T1 construct: gene STK11
# LOK = test system: T2, LOK; conditions: concentration: 1 μM, replicates: in singlicate, n = 1
# T2 construct: gene STK10
# LRRK2 = conditions: concentration: 1 μM, replicates: in singlicate, n = 1
# LTK = conditions: n = 1
# LZK = test system: T3, LZK; conditions: concentration: 1 μM, replicates: in singlicate, n = 1
# T3 construct: gene MAP3K13
# MAP3K15 = conditions: concentration: 1 μM, replicates: in singlicate, n = 1
# MAP3K1 = conditions: concentration: 1 μM, replicates: in singlicate, n = 1
# MAP3K2 = conditions: concentration: 1 μM, replicates: in singlicate, n = 1
# MAP3K3 = conditions: concentration: 1 μM, replicates: in singlicate, n = 1
# MAP3K4 = conditions: concentration: 1 μM, replicates: in singlicate, n = 1
# MAP4K2 = conditions: concentration: 1 μM, replicates: in singlicate, n = 1
# LIMK1 = conditions: concentration: 1 μM, replicates: in singlicate; n = 1
# LYN = conditions: concentration: 1 μM, replicates: in singlicate; n = 1
# MAK = conditions: concentration: 1 μM, replicates: in singlicate; n = 1
# [1] = concentration: 1 μM, replicates: in singlicate
# 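Further: KINOMEscan kinase panel screen.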
smiles,measurement,setting,value
NCCNS(=O)(=O)c1ccc(-c2ccnc3[nH]ccc23)cc1 [GSK977617],%Inh,KIT-autoinhibited; 1 µM,0% and 21%
same,%Inh,KIT; 1 µM,44% and 28%
same,%Inh,LATS1; 1 µM,75% and 70%
same,%Inh,LATS2; 1 µM,95.8% and 95.9%
same,%Inh,LCK; 1 µM,38% and 3%
same,%Inh,LIMK2; 1 µM,6% and 12%
same,%Inh,LKB1; 1 µM,0% and 2%
same,%Inh,LOK; 1 µM,12% and 0%
same,%Inh,LRRK2; 1 µM,17% and 0%
same,%Inh,"LTK; concentration: 1 μM, replicates: in singlicate, 1 µM",37% and 0%
same,%Inh,LZK; 1 µM,22% and 3%
same,%Inh,MAP3K15; 1 µM,4% and 0%
same,%Inh,MAP3K1; 1 µM,8% and 11%
same,%Inh,MAP3K2; 1 µM,83% and 72%
same,%Inh,MAP3K3; 1 µM,63% and 56%
same,%Inh,MAP3K4; 1 µM,0% and 21%
same,%Inh,MAP4K2; 1 µM,47% and 38%
O=c1cc(N2CCOCC2)nc2n(Cc3cccc(Cl)c3Cl)c(C3CC3)nn12 [GSK2358994],%Inh,LTK; 1 µM,0%
O=C(Nc1cccc(-c2nn3ncccc3c2-c2ccnc(Nc3cccc(C(F)(F)F)c3)n2)c1)c1c(F)cccc1F [GSK299495],%Inh,KIT-autoinhibited,0%
same,%Inh,KIT,98.7%
same,%Inh,LATS1,13%
same,%Inh,LATS2,6%
same,%Inh,LCK,98.2%
same,%Inh,LIMK1,9%
same,%Inh,LIMK2,0%
same,%Inh,LKB1,0%
same,%Inh,LOK,96.6%
same,%Inh,LRRK2,0%
same,%Inh,LTK; [1],3%
same,%Inh,LYN,87%
same,%Inh,LZK,12%
same,%Inh,MAK,0%
same,%Inh,MAP3K15,0%
same,%Inh,MAP3K1,15%
same,%Inh,MAP3K2,24%
same,%Inh,MAP3K3,0%
same,%Inh,MAP3K4,33%
same,%Inh,MAP4K2,0%
Cl.Nc1ncnc2occ(-c3ccc(NC(=O)Nc4cc(C(F)(F)F)ccc4F)cc3)c12 [SB-707548],%Inh,KIT-autoinhibited,79%
same,%Inh,KIT,99.9%
same,%Inh,LATS1,0%
same,%Inh,LATS2,40%
same,%Inh,LCK,88%
same,%Inh,LIMK1,25%
same,%Inh,LIMK2,34%
same,%Inh,LKB1,21%
same,%Inh,LOK,99.9%
same,%Inh,LRRK2,2%
same,%Inh,LTK; [1],97.2%
same,%Inh,LYN,75%
same,%Inh,LZK,40%
same,%Inh,MAK,6%
same,%Inh,MAP3K15,5%
same,%Inh,MAP3K1,34%
same,%Inh,MAP3K2,8%
same,%Inh,MAP3K3,17%
same,%Inh,MAP3K4,25%
same,%Inh,MAP4K2,62%
NS(=O)(=O)c1cccc(-c2ccc3nccc(-c4cccc(S(N)(=O)=O)c4)c3c2)c1 [GW867253],%Inh,KIT-autoinhibited,25%
same,%Inh,KIT,0%
same,%Inh,LATS1,0%
same,%Inh,LATS2,0%
same,%Inh,LCK,0%
same,%Inh,LIMK1,0%
same,%Inh,LIMK2,0%
same,%Inh,LKB1,0%
same,%Inh,LOK,2%
same,%Inh,LRRK2,0%
same,%Inh,LTK; [1],0%
same,%Inh,LYN,0%
same,%Inh,LZK,1%
same,%Inh,MAK,0%
same,%Inh,MAP3K15,0%
same,%Inh,MAP3K1,8%
same,%Inh,MAP3K2,15%
same,%Inh,MAP3K3,0%
same,%Inh,MAP3K4,12%
same,%Inh,MAP4K2,9%
CCc1ccnc(/C=C/c2n[nH]c3cc(Sc4ccccc4C(=O)NC)ccc23)c1,%Inh,KIT-autoinhibited,96.9%
same,%Inh,KIT,100%
same,%Inh,LATS1,9%
same,%Inh,LATS2,0%
same,%Inh,LCK,5%
same,%Inh,LIMK1,0%
same,%Inh,LIMK2,0%
same,%Inh,LKB1,0%
same,%Inh,LOK,23%
same,%Inh,LRRK2,23%
same,%Inh,LTK; [1],6%
same,%Inh,LYN,23%
same,%Inh,LZK,17%
same,%Inh,MAK,20%
same,%Inh,MAP3K15,0%
same,%Inh,MAP3K1,12%
same,%Inh,MAP3K2,17%
same,%Inh,MAP3K3,6%
same,%Inh,MAP3K4,4%
same,%Inh,MAP4K2,9%
NCC(NC(=O)c1cc(-c2cn[nH]c2)c(-c2ccnc3[nH]ccc23)s1)c1ccccc1.O=C(O)C(F)(F)F.O=C(O)C(F)(F)F (stereo not drawn) [GSK1325775],%Inh,KIT-autoinhibited,0%
same,%Inh,KIT,26%
same,%Inh,LATS1,59%
same,%Inh,LATS2,91.1%
same,%Inh,LCK,4%
same,%Inh,LIMK1,0%
same,%Inh,LIMK2,28%
same,%Inh,LKB1,57%
same,%Inh,LOK,0%
same,%Inh,LRRK2,3%
same,%Inh,LTK; [1],0%
same,%Inh,LYN,0%
same,%Inh,LZK,0%
same,%Inh,MAK,16%
same,%Inh,MAP3K15,21%
same,%Inh,MAP3K1,12%
same,%Inh,MAP3K2,8%
same,%Inh,MAP3K3,0%
same,%Inh,MAP3K4,20%
same,%Inh,MAP4K2,84%
Fc1ccc(-c2ncn(CCCN3CCOCC3)c2-c2ccccn2)cc1 [SB-211742],%Inh,KIT-autoinhibited,0%
same,%Inh,KIT,0%
same,%Inh,LATS1,10%
same,%Inh,LATS2,0%
same,%Inh,LCK,28%
same,%Inh,LIMK1,0%
same,%Inh,LIMK2,0%
same,%Inh,LKB1,33%
same,%Inh,LOK,8%
same,%Inh,LRRK2,0%
same,%Inh,LTK; [1],11%
same,%Inh,LYN,0%
same,%Inh,LZK,0%
same,%Inh,MAK,0%
same,%Inh,MAP3K15,0%
same,%Inh,MAP3K1,0%
same,%Inh,MAP3K2,0%
same,%Inh,MAP3K3,0%
same,%Inh,MAP3K4,18%
same,%Inh,MAP4K2,0%
O=C(c1ccc(-c2cc(-c3c[nH]nc3-c3ccccn3)ccn2)cc1)N1CCOCC1 [GW812171],%Inh,KIT-autoinhibited,29%
same,%Inh,KIT,0%
same,%Inh,LATS1,0%
same,%Inh,LATS2,0%
same,%Inh,LCK,0%
same,%Inh,LIMK1,0%
same,%Inh,LIMK2,0%
same,%Inh,LKB1,0%
same,%Inh,LOK,28%
same,%Inh,LRRK2,0%
same,%Inh,LTK; [1],4%
same,%Inh,LYN,0%
same,%Inh,LZK,0%
same,%Inh,MAK,0%
same,%Inh,MAP3K15,0%
same,%Inh,MAP3K1,0%
same,%Inh,MAP3K2,22%
same,%Inh,MAP3K3,0%
same,%Inh,MAP3K4,9%
same,%Inh,MAP4K2,0%
CSc1ccc(-c2cc3ncnc(SCC(=O)O)c3s2)cc1,%Inh,KIT-autoinhibited,0%
same,%Inh,KIT,51%
same,%Inh,LATS1,7%
same,%Inh,LATS2,4%
same,%Inh,LCK,0%
same,%Inh,LIMK1,0%
same,%Inh,LIMK2,0%
same,%Inh,LKB1,0%
same,%Inh,LOK,19%
same,%Inh,LRRK2,0%
same,%Inh,LTK; [1],17%
same,%Inh,LYN,0%
same,%Inh,LZK,0%
same,%Inh,MAK,29%
same,%Inh,MAP3K15,0%
same,%Inh,MAP3K1,0%
same,%Inh,MAP3K2,0%
same,%Inh,MAP3K3,0%
same,%Inh,MAP3K4,10%
same,%Inh,MAP4K2,0%
CN(C(=O)c1ccc(-c2cc(-c3c[nH]nc3-c3ccccn3)ccn2)cc1)C1CCOCC1 [GW810083],%Inh,KIT-autoinhibited,0%
same,%Inh,KIT,0%
same,%Inh,LATS1,0%
same,%Inh,LATS2,2%
same,%Inh,LCK,0%
same,%Inh,LIMK1,0%
same,%Inh,LIMK2,0%
same,%Inh,LKB1,16%
same,%Inh,LOK,0%
same,%Inh,LRRK2,0%
same,%Inh,LTK; [1],0%
same,%Inh,LYN,0%
same,%Inh,LZK,0%
same,%Inh,MAK,6%
same,%Inh,MAP3K15,0%
same,%Inh,MAP3K1,0%
same,%Inh,MAP3K2,0%
same,%Inh,MAP3K3,0%
same,%Inh,MAP3K4,0%
same,%Inh,MAP4K2,0%
